Inconclusive results are not listed. Active and inactive are the calls of the source. Rule for the calls: active = hit-call score of the fitted dose curve at least 0.9, where 1 is the maximum; inconclusive = response in the unintended direction; inactive = score below 0.9.
Target: sheep Cyclooxygenase-1 (Cox1), PTGS1 (gene 443551) (UniProt P05979)
Test: NVS_ENZ_oCOX1: NovaScreen (NVS) Enzymatic Assay for sheep Cyclooxygenase-1 (Cox1) (AID 2283239);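 note: actives reduce cyclooxygenase activity so potencies are for inhibitors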
In short: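 COX1 from ovine seminal vesicles, activity read colorimetrically about 0.66 h after dosing. Primary screen in duplicate at 25 uM; actives retested in concentration series; loss of signal fitted versus DMSO.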

Sequence of sheep Cyclooxygenase-1 (Cox1), PTGS1 (gene 443551) (P05979 whole entry, looked up): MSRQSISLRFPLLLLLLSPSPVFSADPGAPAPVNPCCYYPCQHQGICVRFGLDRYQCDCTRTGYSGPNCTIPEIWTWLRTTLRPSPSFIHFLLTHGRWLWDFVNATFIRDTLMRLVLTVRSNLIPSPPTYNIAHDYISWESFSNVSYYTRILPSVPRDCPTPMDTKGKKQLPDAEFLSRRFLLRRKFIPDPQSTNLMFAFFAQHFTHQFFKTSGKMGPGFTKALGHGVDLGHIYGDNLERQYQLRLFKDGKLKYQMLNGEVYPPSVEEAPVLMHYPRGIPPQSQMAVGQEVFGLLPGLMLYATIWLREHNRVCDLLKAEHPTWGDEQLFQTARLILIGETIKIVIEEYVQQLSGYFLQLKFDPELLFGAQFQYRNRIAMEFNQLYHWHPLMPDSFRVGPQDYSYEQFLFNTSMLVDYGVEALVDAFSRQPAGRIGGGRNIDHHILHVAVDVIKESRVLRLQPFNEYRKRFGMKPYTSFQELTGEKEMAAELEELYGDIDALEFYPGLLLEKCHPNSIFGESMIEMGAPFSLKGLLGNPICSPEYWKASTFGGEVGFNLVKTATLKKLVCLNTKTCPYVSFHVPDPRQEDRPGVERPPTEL

Row | Compound | outcome | AC50
1 | CCCSP(=O)(OCC)SCCC | inactive | 
2 | CCCCOC(=O)c1ccccc1C(=O)O | inactive | 
3 | CC(C)=CC1C(C(=O)OCN2C(=O)C3=C(CCCC3)C2=O)C1(C)C (stereo not given) |  | 4.96 µM (active)

Target: rat Monoamine Oxidase, MAO-B, Peripheral (MAOBP), Maob (gene 25750) (UniProt P19643)
Test: NVS_ENZ_rMAOBP: NovaScreen (NVS) Enzymatic Assay for rat Monoamine Oxidase, MAO-B, Peripheral (MAOBP) (AID 2283242)

Sequence of rat Monoamine Oxidase, MAO-B, Peripheral (MAOBP), Maob (gene 25750) (P19643 whole entry, looked up): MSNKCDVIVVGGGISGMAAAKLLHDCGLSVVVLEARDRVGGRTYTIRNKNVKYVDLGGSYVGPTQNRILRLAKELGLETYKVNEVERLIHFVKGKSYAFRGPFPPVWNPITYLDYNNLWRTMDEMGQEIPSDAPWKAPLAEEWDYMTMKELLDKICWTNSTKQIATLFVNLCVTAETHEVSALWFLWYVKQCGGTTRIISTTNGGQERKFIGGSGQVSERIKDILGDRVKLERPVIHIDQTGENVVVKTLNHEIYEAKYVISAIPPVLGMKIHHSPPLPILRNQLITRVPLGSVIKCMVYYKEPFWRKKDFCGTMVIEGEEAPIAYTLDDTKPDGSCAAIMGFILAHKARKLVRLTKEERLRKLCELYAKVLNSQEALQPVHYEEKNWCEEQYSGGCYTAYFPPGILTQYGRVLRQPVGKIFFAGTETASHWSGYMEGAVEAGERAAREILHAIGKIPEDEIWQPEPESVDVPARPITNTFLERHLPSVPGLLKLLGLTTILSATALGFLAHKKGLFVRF

Row | Compound | outcome | AC50
4 | CSc1nnc(C(C)(C)C)c(=O)n1N | inactive | 
5 | CCC(=O)Nc1ccc(Cl)c(Cl)c1 |  | 25 µM (active)
6 | CC(C1CC1)C(O)(Cn1cncn1)c1ccc(Cl)cc1 (stereo not given) | inactive | 
7 | S=C1NCCN1 | inactive | 
8 | Nc1c(Cl)cc([N+](=O)[O-])cc1Cl |  | 39.8 µM (active)
9 | Nc1nc(N)nc(NC2CC2)n1 | inactive | 
10 | FC(F)C(F)(F)OCC(Cn1cncn1)c1ccc(Cl)cc1Cl (stereo not given) | inactive | 
11 | O=c1ccc(=O)[nH][nH]1 | inactive | 
12 | Cc1nn(-c2cc(NS(C)(=O)=O)c(Cl)cc2Cl)c(=O)n1C(F)F | inactive | 

System: rat Monoamine Oxidase, MAO-A, Central (MAOAC), gene 29253
Test: NVS_ENZ_rMAOAC: NovaScreen (NVS) Enzymatic Assay for rat Monoamine Oxidase, MAO-A, Central (MAOAC) (AID 2283243);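 note: potency refers to inhibition seen as signal drop below DMSO baseline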
In short: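 Inhibition of rat brain-derived MAO-A was read by scintillation counting after 1.5 h exposure. Compounds screened first at 25 uM in duplicate, then in dose series if active.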

Row | Compound | AC50 | outcome
13 | C[Si](Cn1cncn1)(c1ccc(F)cc1)c1ccc(F)cc1 | 34 µM (active) | 
14 | CC(=NC#N)N(C)Cc1ccc(Cl)nc1 | 13.3 µM (active) | 
15 | CN(C)C(=O)Nc1cccc(C(F)(F)F)c1 | 29.7 µM (active) | 
16 | CC[C@H](C)[C@H]1O[C@]2(C=C[C@@H]1C)C[C@@H]1C[C@@H](C/C=C(\C)[C@@H](O[C@H]3C[C@H](OC)[C@@H](O[C@H]4C[C@H](OC)[C@@H](NC)[C@H](C)O4)[C@H](C)O3)[C@@H](C)/C=C/C=C3\CO[C@@H]4[C@H](O)C(C)=C[C@@H](C(=O)O1)[C@]34O)O2 |  | inactive
17 | CCC(=O)Nc1ccc(Cl)c(Cl)c1 | 15.3 µM (active) | 
18 | CC1(C(=O)Nc2ccc(O)c(Cl)c2Cl)CCCCC1 |  | inactive
19 | CCc1cccc(C)c1N(C(=O)CCl)C(C)COC (stereo not given) |  | inactive
20 | Nc1c(Cl)cc([N+](=O)[O-])cc1Cl | 15.6 µM (active) | 

Target: Adenosine receptor A1 (Bos taurus) (UniProt P28190)
Test: NVS_GPCR_bAdoR_NonSelective: NovaScreen (NVS) G Protein-Coupled Receptor Assay for bovine Adenosine Receptor (AdoR), Non-selective Binding (AID 2283244)
Description: NVS_GPCR_bAdoR_NonSelective is a biochemical, single-readout assay that uses extracted gene-proteins from Bovine striatal membranes in a tissue-based cell-free assay. Measurements were taken 1 hour after chemical dosing in a 96-well plate.NVS_GPCR_bAdoR_NonSelective is one of one assay component(s) measured or calculated from the NVS_GPCR_bAdoR_NonSelective assay. It is designed to make measurements of radioligand binding, a form of binding reporter, as detected with scintillation counting signals by Filter-based radiodetection technology.Data from the assay component NVS_GPCR_bAdoR_NonSelective was analyzed into 1 assay endpoint. This assay endpoint, NVS_GPCR_bAdoR_NonSelective, was analyzed in the positive analysis fitting direction relative to DMSO as the negative control and baseline of activity. Using a type of binding reporter, loss-of-signal activity can be used to understand changes in the binding as they relate to the gene ADORA1. Furthermore, this assay endpoint can be referred to as a primary readout, because the performed assay has only produced 1 assay endpoint. To generalize the intended target to other relatable targets, this assay endpoint is annotated to the gpcr intended target family, where the subfamily is rhodopsin-like receptor.
Binding assays used specific radioligands (tritiated, iodinated) with non-radioactive competitive displacement ligands in agonist or antagonist protocols (as indicated) and various reference compounds and inhibitors to titrate specific binding to receptors and transporters. Most enzyme assays (CYPs, kinases, phosphatases, proteases, HDACs) used recombinant protein and specific substrates (fluorescence mostly, some colorimetric and radioactive) and inhibitors, followed by a biochemical separation of substrate and product. All assays for the biochemical HTS were initially run in duplicate at a single concentration (10 uM for CYP450 assays and 25 uM for all others). Assay-chemical combinations meeting a pre-defined threshold (e.g., 30% inhibition and other criteria defined below) were then run in singleton concentration-response format with maximum concentration of 20 uM for CYPs and 50 uM for all others. Each assay was run with positive and negative controls, and concurrent controls on every plate. The follow-up (secondary) screen tested active chemical-pairs in concentration series, as well as a few additional assays not tested in the primary screen, some selected negative inactives, and several cases re-run in the concentration series for confirmatory purposes.

Sequence of Adenosine receptor A1 (Bos taurus) (P28190 whole entry, looked up): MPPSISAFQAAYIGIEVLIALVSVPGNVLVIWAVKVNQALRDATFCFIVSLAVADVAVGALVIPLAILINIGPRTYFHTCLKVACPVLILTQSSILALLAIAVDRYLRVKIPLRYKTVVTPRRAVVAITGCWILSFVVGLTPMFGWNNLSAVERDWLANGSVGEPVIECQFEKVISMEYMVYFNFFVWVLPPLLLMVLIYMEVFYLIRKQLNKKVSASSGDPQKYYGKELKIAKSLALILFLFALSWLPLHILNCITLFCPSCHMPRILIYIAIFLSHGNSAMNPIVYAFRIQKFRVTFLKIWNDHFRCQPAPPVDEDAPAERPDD

Row | Compound | outcome | AC50
21 | CCOC(=O)CC(SP(=O)(OC)OC)C(=O)OCC (stereo not given) | inactive | 
22 | CSc1nc(NC(C)C)nc(NC(C)C)n1 |  | 5.37 µM (active)
23 | COP(=O)(OC)OC(Br)C(Cl)(Cl)Br (stereo not given) |  | 25 µM (active)
24 | Cc1cc(C2CC2)nc(Nc2ccccc2)n1 |  | 25 µM (active)
25 | CCNc1nc(Cl)nc(NC(C)(C)C#N)n1 |  | 13.3 µM (active)
